Screening data from PubChem.
In the library only some 2.3% were active in any assay of this set; here they are far more common.
ATXN2 expr inh – inhibitors of ATXN2 expression | HEK-293 ATXN2-luciferase reporter, luminescence, 24 h | Potency, µM (top dose mostly 57 µM), without a hit: at the top dose activity change, negative = inhibition, usual class: inhibitors | 360,000 tested, 0.72% active; also: % is scaled to controls: 0 for no effect and ±100 for the full control effect; nearly all actives have a fitted effect of over 55% in size
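ATXN2-luciferase reporter cells (luciferase flanked by upstream and downstream ATXN2 gene portions) were treated 24 h at 37 °C with compounds at up to 57 uM. SteadyGlo luminescence gave expression; GF-AFC fluorescence gave viability.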
HepG2 viability – kills HepG2 cells in TGF-b inhibitor counter-screen | HepG2 CAGA-GFP viability, ATP luminescence, 18 h | Potency, µM (doses to about 46.1 µM), inactives show at the highest dose activity change, negative = cytotoxicity, usual class: cytotoxic | 410,000 tested, 0.76% active
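HepG2 CAGA-GFP cells (1000/well, DMEM with 1% FBS) received compound, then TGF-beta at 500 pg/mL final, and were incubated 18 hours at 37 degrees C. Viability was read by CellTiter-Glo luminescence. Media-only wells were set as complete cell-killing and DMSO as no toxicity.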
TGFb SMAD3 inh – inhibitors of TGF-b signaling; HepG2 CAGA-GFP TGF-b/SMAD3 reporter, GFP fluorescence, 18 h; TGF-beta stimulated, 500 pg/mL final; Potency, µM (titrated, usually from 46.1 µM), inactives show at the top dose activity, negative = inhibition, most hits filed as inhibitors; 410,000 tested, 1.2% active; also: % is scaled to controls: 0 for no effect and ±100 for the full control effect; nearly all actives have a fitted effect of over 65% in size
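Using HEPG2 CAGA-GFP reporter cells at 1000 cells/well, we pinned test compounds, stimulated with recombinant TGF-beta (500 pg/mL final) and measured total well GFP after 18 h.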
S2 tox – reduces viability in counter-screen for ATXN expression inhibitors. AID 651635. S2 cells (HEK-293 line with an ATXN2-luciferase reporter) viability, CellTiter-Fluor protease fluorescence, 24 h. Potency, µM (titrated, usually from 56.7 µM), hits mostly cytotoxic. 400,000 tested, 0.49% active; also: nearly all actives have a fitted effect of over 40% in size
* hit, by the source's call; i = inactive; ? = inconclusive; nt = no result shown; ! = repeats disagree. Calls follow the shape of the dose curve; as a rule, active = well fitted curve in the direction sought with a large enough effect; inconclusive = small, poorly fitted or top-dose-only effect, or another doubt; inactive = no such curve, though single readings can be large; an effect the other way counts as inactive or inconclusive. Potency is read from the fitted curve at half-maximal effect.

SMILES	ATXN2 expr inh	HepG2 viability	TGFb SMAD3 inh	S2 tox
CCOc1cccc(C2C=C(c3ccc4c(c3)OCO4)NC(c3ccc(Br)cc3)N2)c1O (centres undefined)	nt	-36%	?	nt
Cc1cc(C)c(C(=O)/C=C/c2cccc3ccccc23)c(=O)[nH]1	?	-42%	?	?
CCCc1nn2c(=O)cc(COC(=O)c3ccc(NC(=O)c4cccs4)cc3)nc2s1	nt	-23%	11µM*	nt
CS(=O)(=O)N(Cc1ccccc1)c1ccc(C(=O)Nc2ccc(Cl)cc2)cc1	?	-103%	?	32µM*
O=C(N/N=C/c1ccc([N+](=O)[O-])o1)c1ccccc1-n1cccc1	?	-62%	10µM*	?
CCCCCc1ccc(OCCCC[n+]2ccccc2)c(CCCCC)c1	14µM*	-157%	?	?
CC(C)(C)c1ccc(S(=O)(=O)N2CCC(c3ccncc3)CC2)cc1	?	-69%	2.8µM*	?
Cc1oc(-c2ccccc2Cl)nc1CS(=O)CC(=O)NCc1ccc(Cl)cc1 (centres undefined)	-3%	-18%	8.9µM*	i
COc1ccccc1-c1ccnc(-n2ncc(C(=O)N(C)C(C)c3ccon3)c2C2CC2)n1 (centres undefined)	nt	nt	nt	i
Cc1cc(Br)ccc1NC(=O)COC(=O)c1ccccc1OCC(N)=O	nt	-8%	-10%	nt
COc1cc(C(C)=O)ccc1OCC(=O)Nc1ccc(C)c(S(=O)(=O)N2CCCCCC2)c1	28µM*	-31%	?	?
Cc1cc(C)c(OCC(=O)N(Cc2cccc(F)c2)Cc2ccco2)c(C)c1	nt	11µM*	-49%	nt
CCOC(=O)N1CCN(C(=O)CSc2nc3ccccc3c(=O)n2-c2ccccc2)CC1	2%	4%	3.2µM*	?
CCn1c(CNC(=O)Cc2ccc(OC)cc2)nnc1SCC(=O)c1ccc(Br)cc1	0%	-10%	4%	i
O=C(O)C(O)Cc1ccc(O)c(O)c1 (centres undefined)	-12%	nt	nt	nt
CC(C)CN(C)c1ccc(/C=C2\C=Cc3ccccc32)cc1	nt	-46%	-18%	nt
Cc1ccc(S(=O)(=O)/N=C(\Sc2ccccc2)c2ccccc2)cc1	20µM*	-8%	-9%	?
O=C(O)Cc1ccc2c(c1)C(=O)c1ccccc1CO2	11%	nt	nt	i
COc1ccc(C(NC(C)=O)c2ccc3cccnc3c2O)c(OC)c1 (centres undefined)	1.8µM*	-7%	-13%	?
O=C1c2ccccc2NC(c2cc(Br)c3c(c2)OCO3)N1Cc1ccco1 (centres undefined)	nt	-6%	?	nt
CC(C)=CCC/C(C)=C/CNC(=O)C[C@H]1C[C@H](C(=O)N(C(C)C)C(C)C)[C@@]2(C)c3[nH]c4ccc(Cl)cc4c3CCN2C1=O	3%	-4%	-23%	i
CCOC(=O)N1CCc2c(sc(NCc3cccs3)c2C(=O)Nc2ccc(OC)cc2OC)C1	nt	-14%	10µM*	nt
CCc1nc2c(OCCC3CCCCC3)cccn2c1N(C)C(=O)c1ccc(OC)cc1	?	-81%	?	?
COc1ccc(C(=O)/C=C/C(=O)N(CC(=O)NC2CCCCC2)Cc2cccs2)c(O)c1	?	-54%	?	27µM*
CC(=O)N1CCN(c2ccc(OCc3nn(C)c(C)c3-c3cccc4c(CCCOc5cccc6ccccc56)c(C(=O)O)n(Cc5cccnc5)c34)cc2)CC1	140%	nt	nt	nt
SMILES	ATXN2 expr inh	HepG2 viability	TGFb SMAD3 inh	S2 tox
COC(=O)N1C(=O)[C@@](Cc2ccccc2)(c2ccccc2)N1C(=O)OC	?	-97%	7.9µM*	?
COc1ccc(/C=C2\CCC(C3CCCC3)C2=O)cc1 (centres undefined)	94%	12%	4%	i
COc1cc(NC(=O)c2ccc(Cl)cc2Cl)ccc1-c1cc2ccccc2oc1=O	-23%	11µM*	13µM*	i
COc1ccc(/C=N/NC(=O)CCn2cnc(-c3ccccc3)c2-c2ccccc2)cc1	-18%	-35%	11µM*	i
O=C(NCCNC(=O)c1cc(OCC(F)(F)F)ccc1OCC(F)(F)F)Nc1cccc(C(F)(F)F)c1	-23%	-41%	?	i
Cc1cccc(Cc2c(C)nc3c(-c4ccccc4)c(C)[nH]n3c2=O)c1	13µM*	-31%	2.5µM*	?
NS(=O)(=O)c1ccc(N=Nc2c[nH]c(=O)c(O)c2)cc1	4%	-4%	4%	18µM*
Cc1c(CCOC(=O)C23CC4(C)CC(C)(CC(C)(C4)C2)C3)sc[n+]1CC(=O)c1ccccc1	-20%	20µM*	10µM*	i
CCOC(=O)c1c(C)[nH]c(C)c1S(=O)(=O)N1CCN(c2cc(Cl)ccc2C)CC1	nt	-91%	?	nt
COc1ccccc1N(CC(O)COc1ccc(C)cc1)S(=O)(=O)c1ccccc1 (centres undefined)	2%	2%	?	i
O=C(CNC(=O)C1CCCCC1)OCCOc1ccccc1	nt	-7%	2%	nt
COc1ccc(CN2CSC(=S)N(Cc3ccc(OC)cc3)C2)cc1	nt	13µM*	?	?
O=C(c1ccccc1)c1c2c(cc3sc4ccccc4[n+]13)-c1cccc3cccc-2c13	?	-42%	94%	10µM*
CCOC(=O)c1c(CSC(=N)N)n(C)c2cc(Br)c(OC(C)=O)cc12	?	35%	-25%	nt
COc1cc(=O)n2c(c1C(=O)NC(C)c1ccco1)CCN(Cc1ccnc3ccccc13)CC2 (centres undefined)	nt	nt	nt	i
Cc1c(OCC(=O)NC2CC(C)(C)NC(C)(C)C2)ccc2c3c(c(=O)oc12)CCC3	-18%	-15%	-2%	i
CN[C@H]1C[C@H]2c3[nH]c4ccc(-c5ccc(OC)cc5)cc4c3CCN2C(=O)[C@H]1[C@H](C)O	18µM*	14µM*	16µM*	?
CC(C(=O)Nc1ccccc1)n1nnc2sc3c(c2c1=O)CCCC3 (centres undefined)	-14%	-26%	14µM*	i
COc1cc(/C=C/C(=O)c2ccc(C)c([N+](=O)[O-])c2)cc(OC)c1O	?	-44%	13µM*	i
CC(C)N1CCc2c(sc(NC(=O)c3cc4cc([N+](=O)[O-])ccc4s3)c2C(N)=O)C1	?	13µM*	?	nt
O=C(C[n+]1ccccc1Cl)c1ccc2c(c1)CCCC2	nt	-73%	-4%	nt
CCOC(CN=c1nc(N(C)C)ss1)OCC	?	-26%	?	nt
COc1cc(=O)n2c(c1C(=O)N(C)Cc1nonc1C)CCN(Cc1cc(C)c(C)cc1C)CC2	nt	nt	nt	i
CCOc1ccc(C(=O)Nc2ccc3nc(Nc4cccc(C(F)(F)F)c4)cc(C)c3c2)cc1OCC	4%	4%	9%	i
O=S(=O)(NCC(c1cccs1)S(=O)(=O)c1ccccc1)c1ccccc1 (centres undefined)	nt	10µM*	7.1µM*	nt
COc1cc(C(=O)Oc2c(CN3CCOCC3)cc(Cl)c3cccnc23)cc(OC)c1OC	1.6µM*	-88%	4µM*	1.6µM*
O=C(NCC1(N2CCCCC2)CCCC1)c1cnn(-c2nccc(-c3cccs3)n2)c1C1CC1	nt	nt	nt	i
